From PubChem
Cardio protect = cardioprotection against H2O2-induced cell death, primary screen, uHTS, H9c2 cells, ATPLite luminescence; H9c2 cardiomyocytes, H2O2 injury protection, 2 h; protection from H2O2 cell death, % at 20 µM; 360,000 compounds, 0.63% hits;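 active = compounds giving at least 50% protection of heart cells from peroxide-induced death in the single-dose screen, raw or plate-pattern-corrected value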
PfGluPho inh = PfG6PD enzyme inhibitors, primary screen, biochemical, fluorescence intensity, uHTS; glucose-6-phosphate dehydrogenase-6-phosphogluconolactonase (Plasmodium falciparum 3D7); PfGluPho enzyme, NADPH resazurin-diaphorase fluorescence; AID 504690, 2011; inhibition, % at 20 µM; 350,000 compounds, 0.78% hits;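 active = inhibition reaching at least a set limit at 20 µM in the primary screen, cut at about 59% in these data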
H9c2 TAG inh = inhibitors of triacylglycerol accumulation, primary screen, cell-based, uHTS, fluorescence, H9c2; H9c2 cells, Nile Red lipid (TAG) fluorescence; cells loaded with 200 µM oleic acid; AID 651582, 2012; 230,000 compounds, 0.66% hits; inhibition, % at 12.5 µM;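 active = pattern-corrected inhibition of lipid staining of at least 50% with the nuclear-stain viability signal not falling by more than 50%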
NadD block = inhibitors of S. aureus NadD, primary screen, biochemical, colorimetric, uHTS; Nicotinate-nucleotide adenylyltransferase NadD (Staphylococcus aureus N315); inhibition, % at 20 µM; 360,000 compounds, 0.78% hits; purified NadD enzyme, colorimetric absorbance read-out; AID 602399, 2012; in the data active = inhibition above about 26%
APOBEC3A inh = APOBEC3A ssDNA deaminase inhibitors, primary screen, selectivity assay for APOBEC3G inhibitor project, biochemical, FAM/TAMRA oligo cleavage fluorescence; inhibition, % at 20 µM; 330,000 compounds, 0.41% hits; AID 493011, 2011; recombinant A3A, FAM/TAMRA ssDNA deamination fluorescence; DNA dC->dU-editing enzyme APOBEC-3A (Homo sapiens), P31941;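 active = at least 40% inhibition at 20 µM here, with at most 30% in a related deaminase screen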
Target sequence (P31941 whole entry, looked up): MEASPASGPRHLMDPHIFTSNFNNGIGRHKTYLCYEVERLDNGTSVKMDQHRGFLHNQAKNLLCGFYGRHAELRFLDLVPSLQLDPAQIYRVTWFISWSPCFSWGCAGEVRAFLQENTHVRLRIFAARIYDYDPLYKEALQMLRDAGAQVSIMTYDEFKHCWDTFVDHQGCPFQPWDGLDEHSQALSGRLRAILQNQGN
APOBEC3G inh = APOBEC3G DNA deaminase inhibitors, primary screen, biochemical, fluorescence, single-stranded DNA substrate, uHTS; DNA dC->dU-editing enzyme APOBEC-3G (Homo sapiens), Q9HC16; recombinant A3G, ssDNA deamination FAM/TAMRA fluorescence; inhibition, % at 20 µM; 330,000 compounds, 0.28% hits;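 active = inhibition of at least 40% at 20 µM, with no more than 30% in the related APOBEC3A deaminase screen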
Target sequence (Q9HC16 whole entry, looked up): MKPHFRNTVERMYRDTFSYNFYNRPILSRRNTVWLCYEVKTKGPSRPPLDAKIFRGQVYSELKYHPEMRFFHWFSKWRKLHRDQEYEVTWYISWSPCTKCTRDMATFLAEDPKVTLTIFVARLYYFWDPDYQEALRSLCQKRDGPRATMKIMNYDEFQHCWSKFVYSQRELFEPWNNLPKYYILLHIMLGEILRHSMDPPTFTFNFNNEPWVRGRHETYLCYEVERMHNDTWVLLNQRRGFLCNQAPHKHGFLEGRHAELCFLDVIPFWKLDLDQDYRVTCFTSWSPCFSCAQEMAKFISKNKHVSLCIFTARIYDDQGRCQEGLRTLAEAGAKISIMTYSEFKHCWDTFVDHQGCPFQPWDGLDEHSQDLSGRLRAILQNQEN
A3A conf = APOBEC3A deaminase inhibitors, retest, confirmation, selectivity assay for APOBEC3G inhibitor project, biochemical, single concentration, fluorescence readout. shares compounds with APOBEC3A inh. recombinant A3A, ssDNA deaminase UDG fluorescence assay. inhibition, % at 20 µM. 1,400 compounds, 63% hits. AID 493151, 2011;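 active = inhibition reaching a set limit, 80% of the first screen's cutoff, at 20 µM in any replicate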
UDG A3A counter = E. coli UDG inhibitors, confirmation, counter-screen for APOBEC3A inhibitor project, biochemical, single concentration, fluorescence, FAM/TAMRA oligo; AID 504714, 2011; 1,000 tested, under 10 active; UDG counterscreen, FAM/TAMRA uracil oligo fluorescence; inhibition, % at 20 µM; shares compounds with APOBEC3A inh; call rule not given here
Large screens that a line does not name were inactive (follow-up assays come after a bar, where shown). In the library only some 2.9% were active in any assay of this set; here they are far more common.

Cc1ccc(SC(C)C(=O)NCc2ccncc2)cc1 (stereo not drawn)	APOBEC3A inh 49.8 | A3A conf inactive
Cc1cc(=O)[nH]c(N/N=C/c2ccccn2)n1	none (no result: H9c2 TAG inh)
CC1=NC(=O)C(N=Nc2cccc(C(=O)O)c2)N1c1ccccc1 (stereo not drawn)	APOBEC3A inh 43 (no result: H9c2 TAG inh) | A3A conf 63 | UDG A3A counter inactive
C[n+]1cccc(C(=O)NCC2CCCO2)c1 (stereo not drawn)	APOBEC3A inh 79 (no result: H9c2 TAG inh) | A3A conf 75 | UDG A3A counter inactive
CC(C)(C)c1ccc(NC(=O)C2=CN3CCS(=O)(=O)N=C3C=C2)cc1	APOBEC3A inh 51 | A3A conf 71 | UDG A3A counter inactive
COc1cc(C(=O)Nc2ccc3c(c2)C(=O)c2ccccc2C3=O)cc(OC)c1OC	none (no result: H9c2 TAG inh, APOBEC3A inh, APOBEC3G inh)
COC(=O)c1ccc(N2CC3CNC(=O)C2(C(=O)OC)N3C)cc1 (stereo not drawn)	none
COc1ccc(C(CC(=O)N2CCCC(C)C2)c2c(OC)cc(OC)c3c(-c4ccccc4)cc(=O)oc23)cc1 (stereo not drawn)	APOBEC3A inh 69 | A3A conf 63 | UDG A3A counter inactive
COC(=O)C1=C(C)N(CC2CC2)C(=NCc2cc(OC)c(OC)c(OC)c2)N[C@H]1c1ccccc1	APOBEC3A inh 47 | A3A conf 56 | UDG A3A counter inactive
COc1ccccc1OC(C)C(=O)N1CCC(Cc2ccccc2)CC1 (stereo not drawn)	APOBEC3A inh 55 (no result: H9c2 TAG inh) | A3A conf 47 | UDG A3A counter inactive
C#CCSc1nc(Cc2ccc(Cl)cc2)nc2ccccc12	APOBEC3A inh 48 | A3A conf inactive | UDG A3A counter inactive
CCOc1ccccc1NC(=O)c1nnn(CC(=O)Nc2cc(C)cc(C)c2)c1N	none (no result: H9c2 TAG inh)
Cc1ccc(C(=O)NCC(=O)OCC(=O)N(CC(C)C)c2c(N)n(Cc3ccccc3)c(=O)[nH]c2=O)s1	none (no result: APOBEC3A inh, APOBEC3G inh)
Cc1ccc(NC(=O)NNC(=O)C2CC(c3cccs3)=NO2)cc1 (stereo not drawn)	none
CC(C)C(NC(=O)c1ccccc1)C(=O)OCn1nnc2ccccc2c1=O (stereo not drawn)	none
COC(=O)c1cnc(Oc2c(Cl)cc(N)cc2Cl)cc1C(F)(F)F	none
O=c1oc(/C=C/c2ccc([N+](=O)[O-])s2)nc2ccccc12	APOBEC3A inh 43.1 | A3A conf 33.0
CNC(=O)c1cc(Cl)c(OC)c(OC)c1	APOBEC3A inh 57 (no result: H9c2 TAG inh) | A3A conf inactive
CCCCn1c(-c2csc(CCC)c2)n[nH]c1=S	none (no result: APOBEC3A inh, APOBEC3G inh)
O=C1/C(=C\c2ccccc2)SC(=S)N1CCC(=O)N1CCCCC1CCO (stereo not drawn)	none (no result: H9c2 TAG inh)
O=C(COC(=O)CNC(=O)c1ccc(Cl)cc1Cl)NC1CCCCC1	none
COc1ccc(N2CC(C(=O)NCc3ccco3)CC2=O)cc1 (stereo not drawn)	APOBEC3A inh 41 | A3A conf 46 | UDG A3A counter inactive
Cc1ccc(N=C2NC(=O)CS2)cc1	none
CCCCCCNC(=O)c1cc(-c2ccco2)nc2ccccc12	APOBEC3A inh 61.6 | A3A conf 54.1 | UDG A3A counter inactive
CC1(C(=O)Nc2ccc3c(c2)OCCO3)CCN1C(=O)C1(c2ccc(Cl)cc2)CC1 (stereo not drawn)	none (no result: PfGluPho inh, APOBEC3A inh, APOBEC3G inh)
O=C(COC(=O)CSc1ccc([N+](=O)[O-])cc1)NCCc1ccccc1	none
Cc1noc(C)c1COc1ccccc1C(=O)NC(C)c1ccc(Cl)cc1 (stereo not drawn)	none
COc1ccccc1CCNC(=O)CCn1c(=O)c2cccn2c2ccc(F)cc21	none (no result: H9c2 TAG inh)
COC(=O)C1=C(C)N(Cc2ccccc2)C(=NCc2cc(OC)c(OC)c(OC)c2)N[C@H]1c1ccccc1	APOBEC3A inh 70 (no result: Cardio protect, H9c2 TAG inh, NadD block) | A3A conf 47
N#C/C(=C/c1ccc(OCc2ccc(C(=O)O)cc2)cc1)C(=O)Nc1ccccc1	APOBEC3A inh 79 (no result: H9c2 TAG inh) | A3A conf 75 | UDG A3A counter inactive
Cc1ccc(-c2cc(=O)c3cc(F)ccc3[nH]2)cc1	none (no result: H9c2 TAG inh)
O=C(O)Cc1ccc(S(=O)(=O)N2CCCC2)s1	APOBEC3A inh 49 | A3A conf 51 | UDG A3A counter inactive
COCCCNC(=O)CC1C[C@H](C(=O)N2CCCCC2)[C@@]2(CCc3ccccc3)c3[nH]c4ccc(OC)cc4c3CCN2C1=O (stereo partly drawn)	none
C[N+](C)(C)CCCCCCC(=O)/C=N/O	APOBEC3A inh 61 (no result: H9c2 TAG inh) | A3A conf 67 | UDG A3A counter inactive
COc1cc(OC)c(NC(C)C(=O)N2CCCC2)cc1Cl (stereo not drawn)	none
CC1CC(C)(C)OC(C[N+]2(C)CCCCC2)O1 (stereo not drawn)	APOBEC3A inh 49 | A3A conf 77 | UDG A3A counter inactive
COCCN(CC(=O)Nc1cccc(C)c1C)C(=O)Cc1sc(C)nc1-c1ccc(F)cc1	none
C[n+]1ccc(/C=C/c2ccccc2O)c2ccccc21	APOBEC3A inh 64 | A3A conf 65 | UDG A3A counter inactive
O=C(CCC(=O)N1CCN(Cc2ccc(F)cc2)CC1)Nc1nnc(C2CCCCC2)s1	none (no result: H9c2 TAG inh)
CCOc1ccc(-c2c(C(=O)N/N=C/c3ccco3)nnn2-c2nonc2N)cc1	none (no result: H9c2 TAG inh)
CN(CC(=O)Nc1c(Cl)cccc1Cl)C(=O)c1cccc(-n2cccc2)c1	APOBEC3A inh 70.5 | A3A conf 53.2 | UDG A3A counter inactive
Cc1cccc(NC(=O)CNC(=O)Cn2ncc(Cl)c(Cl)c2=O)c1C	APOBEC3A inh 49 | A3A conf 38 | UDG A3A counter inactive
C[N+](C)(C)C/C=C1/COCO1	APOBEC3A inh 48.4 | A3A conf 75.7 | UDG A3A counter inactive
COc1cc(C(CC(=O)N2CCCC2)c2c(OC)cc(OC)c3c(-c4ccccc4)cc(=O)oc23)cc(OC)c1OC (stereo not drawn)	APOBEC3A inh 43 | A3A conf inactive
